# From PubChem BioAssay AID1159580 (chemical genetic matrix, 2015)
# Values joined by “and” are separate entries in the source; they are usually repeats but may differ in a detail not shown here. Identical values can stand only once. About 2,000 (36%) of roughly 5,500 compounds were called active. Another 18% or so got no clear call; they are omitted. No stated cut-off is given here; in the data, active means normalized growth mostly below about 0.91 (no sharp cut-off); inconclusive means no clear call, values can overlap the other calls; inactive means mostly above about 0.92. Some of the results follow.
# Test: chemical genetic growth profiling, strain panel (AID 1159580);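 further: tested at 20 µM; growth read once vehicle control cultures reached saturation at 30 °C; 1 = growth at the plate median or of vehicle wells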
# Details: growth OD
compound,measurement,setting,value
O=C(O)Cc1cc(I)c(Oc2cc(I)c(O)c(I)c2)c(I)c1,normalized growth,"S. cerevisiae deletion strains, locus YAL013W, strain DEP1, stronger effect = lower value",0.948 (inactive)
same,normalized growth,"S. cerevisiae deletion strains, locus YBR021W, strain FUR4, stronger effect = lower value",1.03 (inactive)
same,normalized growth,"S. cerevisiae deletion strains, locus YBR229C, strain ROT2, stronger effect = lower value",0.936 (inactive)
same,normalized growth,"S. cerevisiae deletion strains, locus YCL029C, strain bik1, stronger effect = lower value",0.96 (inactive)
same,normalized growth,"S. cerevisiae deletion strains, locus YDL035C, strain GPR1, stronger effect = lower value",0.982 (inactive)
same,normalized growth,"S. cerevisiae deletion strains, locus YDL074C, strain BRE1, stronger effect = lower value",0.942 (inactive)
same,normalized growth,"S. cerevisiae deletion strains, locus YDL101C, strain DUN1, stronger effect = lower value",0.955 (inactive)
same,normalized growth,"S. cerevisiae deletion strains, locus YDL134C, strain PPH21, stronger effect = lower value",0.968 (inactive)
same,normalized growth,"S. cerevisiae deletion strains, locus YDL185W, strain tfp1, stronger effect = lower value",0.931 (inactive)
same,normalized growth,"S. cerevisiae deletion strains, locus YDL192W, strain arf1, stronger effect = lower value",0.957 (inactive)
same,normalized growth,"S. cerevisiae deletion strains, locus YDR101C, strain arx1, stronger effect = lower value",0.979 (inactive)
same,normalized growth,"S. cerevisiae deletion strains, locus YDR150W, strain NUM1, stronger effect = lower value",0.943 (inactive)
same,normalized growth,"S. cerevisiae deletion strains, locus YDR162C, strain NBP2, stronger effect = lower value",0.847 (inactive)
same,normalized growth,"S. cerevisiae deletion strains, locus YDR318W, strain mcm21, stronger effect = lower value",0.98 (inactive)
same,normalized growth,"S. cerevisiae deletion strains, locus YDR388W, stronger effect = lower value",0.955 (inactive)
same,normalized growth,"S. cerevisiae deletion strains, locus YDR502C, strain sam2, stronger effect = lower value",0.957 (inactive)
same,normalized growth,"S. cerevisiae deletion strains, locus YEL061C, strain CIN8, stronger effect = lower value",0.964 (inactive)
same,normalized growth,"S. cerevisiae deletion strains, locus YER110C, stronger effect = lower value",0.973 (inactive)
same,normalized growth,"S. cerevisiae deletion strains, locus YER155C, strain BEM2, stronger effect = lower value",0.97 (inactive)
same,normalized growth,"S. cerevisiae deletion strains, locus YER167W, strain BCK2, stronger effect = lower value",0.97 (inactive)
same,normalized growth,"S. cerevisiae deletion strains, locus YGL078C, strain dbp3, stronger effect = lower value",0.94 (inactive)
same,normalized growth,"S. cerevisiae deletion strains, locus YGL086W, strain mad1, stronger effect = lower value",0.982 (inactive)
same,normalized growth,"S. cerevisiae deletion strains, locus YGL248W, strain PDE1, stronger effect = lower value",0.965 (inactive)
same,normalized growth,"S. cerevisiae deletion strains, locus YGR078C, strain PAC10, stronger effect = lower value",0.958 (inactive)
same,normalized growth,"S. cerevisiae deletion strains, locus YGR135W, strain pre9, stronger effect = lower value",0.942 (inactive)
same,normalized growth,"S. cerevisiae deletion strains, locus YGR229C, strain SMI1, stronger effect = lower value",0.973 (inactive)
same,normalized growth,"S. cerevisiae deletion strains, locus YGR252W, strain gcn5, stronger effect = lower value",1.06 (inactive)
same,normalized growth,"S. cerevisiae deletion strains, locus YHR030C, strain SLT2, stronger effect = lower value",0.989 (inactive) and 0.84 (active)
same,normalized growth,"S. cerevisiae deletion strains, locus YHR079C, strain IRE1 (second series), stronger effect = lower value",0.973 (inactive)
same,normalized growth,"S. cerevisiae deletion strains, locus YHR079C, strain IRE1, stronger effect = lower value",0.762 (active)
same,normalized growth,"S. cerevisiae deletion strains, locus YHR094C, strain hxt1, stronger effect = lower value",0.956 (inactive)
same,normalized growth,"S. cerevisiae deletion strains, locus YHR129C, strain ARP1, stronger effect = lower value",0.976 (inactive)
same,normalized growth,"S. cerevisiae deletion strains, locus YHR200W, strain rpn10, stronger effect = lower value",0.959 (inactive)
same,normalized growth,"S. cerevisiae deletion strains, locus YIL066C, strain RNR3, stronger effect = lower value",0.97 (inactive)
same,normalized growth,"S. cerevisiae deletion strains, locus YIL073C, strain SPO22, stronger effect = lower value",1.02 (inactive)
same,normalized growth,"S. cerevisiae deletion strains, locus YIL125W, strain kgd1, stronger effect = lower value",0.944 (inactive)
same,normalized growth,"S. cerevisiae deletion strains, locus YIR030C, strain dcg1, stronger effect = lower value",0.939 (inactive)
same,normalized growth,"S. cerevisiae deletion strains, locus YJL095W, strain BCK1, stronger effect = lower value",0.924 (inactive) and 0.892 (inactive)
same,normalized growth,"S. cerevisiae deletion strains, locus YJL134W, strain LCB3, stronger effect = lower value",0.954 (inactive)
same,normalized growth,"S. cerevisiae deletion strains, locus YJL168C, strain set2, stronger effect = lower value",0.942 (inactive)
same,normalized growth,"S. cerevisiae deletion strains, locus YJL187C, strain SWE1 (second series), stronger effect = lower value",0.949 (inactive)
same,normalized growth,"S. cerevisiae deletion strains, locus YJR043C, strain POL32, stronger effect = lower value",1.06 (inactive)
same,normalized growth,"S. cerevisiae deletion strains, locus YJR066W, strain TOR1, stronger effect = lower value",0.864 (inactive)
same,normalized growth,"S. cerevisiae deletion strains, locus YJR075W, strain HOC1, stronger effect = lower value",1 (inactive)
same,normalized growth,"S. cerevisiae deletion strains, locus YKL009W, strain mrt4, stronger effect = lower value",0.945 (inactive)
same,normalized growth,"S. cerevisiae deletion strains, locus YKL068W, stronger effect = lower value",0.917 (active)
same,normalized growth,"S. cerevisiae deletion strains, locus YKL085W, strain MDH1 (second series), stronger effect = lower value",0.924 (active)
same,normalized growth,"S. cerevisiae deletion strains, locus YKL085W, strain MDH1, stronger effect = lower value",0.924 (active)
same,normalized growth,"S. cerevisiae deletion strains, locus YKL190W, strain CNB1, stronger effect = lower value",0.946 (inactive)
same,normalized growth,"S. cerevisiae deletion strains, locus YKR001C, strain vps1, stronger effect = lower value",0.931 (inactive)
same,normalized growth,"S. cerevisiae deletion strains, locus YLR039C, strain RIC1, stronger effect = lower value",0.817 (inactive)
same,normalized growth,"S. cerevisiae deletion strains, locus YLR058C, strain SHM2, stronger effect = lower value",0.959 (inactive)
same,normalized growth,"S. cerevisiae deletion strains, locus YLR102C, strain apc9, stronger effect = lower value",0.935 (inactive)
same,normalized growth,"S. cerevisiae deletion strains, locus YLR113W, strain HOG1, stronger effect = lower value",0.418 (active)
same,normalized growth,"S. cerevisiae deletion strains, locus YLR262C, strain YPT6, stronger effect = lower value",0.749 (inactive)
same,normalized growth,"S. cerevisiae deletion strains, locus YLR268W, strain sec22, stronger effect = lower value",0.963 (inactive)
same,normalized growth,"S. cerevisiae deletion strains, locus YLR330W, strain CHS5, stronger effect = lower value",0.967 (inactive)
same,normalized growth,"S. cerevisiae deletion strains, locus YLR342W, strain FKS1 (second series), stronger effect = lower value",1.02 (inactive)
same,normalized growth,"S. cerevisiae deletion strains, locus YLR371W, strain rom2, stronger effect = lower value",0.987 (inactive)
same,normalized growth,"S. cerevisiae deletion strains, locus YLR418C, strain cdc73, stronger effect = lower value",0.911 (inactive)
same,normalized growth,"S. cerevisiae deletion strains, locus YML016C, strain PPZ1, stronger effect = lower value",0.95 (inactive)
same,normalized growth,"S. cerevisiae deletion strains, locus YML032C, strain rad52, stronger effect = lower value",0.983 (inactive)
same,normalized growth,"S. cerevisiae deletion strains, locus YML124C, strain tub3, stronger effect = lower value",0.951 (inactive)
same,normalized growth,"S. cerevisiae deletion strains, locus YMR078C, strain ctf18, stronger effect = lower value",0.96 (inactive)
same,normalized growth,"S. cerevisiae deletion strains, locus YMR223W, strain ubp8, stronger effect = lower value",1.01 (inactive)
same,normalized growth,"S. cerevisiae deletion strains, locus YMR263W, strain SAP30, stronger effect = lower value",0.944 (inactive)
same,normalized growth,"S. cerevisiae deletion strains, locus YMR307W, strain GAS1, stronger effect = lower value",1.07 (inactive)
same,normalized growth,"S. cerevisiae deletion strains, locus YNL067W, strain RPL9B, stronger effect = lower value",0.969 (inactive)
same,normalized growth,"S. cerevisiae deletion strains, locus YNL128W, strain TEP1, stronger effect = lower value",0.952 (inactive)
same,normalized growth,"S. cerevisiae deletion strains, locus YNL153C, strain GIM3, stronger effect = lower value",0.951 (inactive)
same,normalized growth,"S. cerevisiae deletion strains, locus YNL183C, strain NPR1, stronger effect = lower value",0.829 (inactive)
same,normalized growth,"S. cerevisiae deletion strains, locus YNL233W, strain BNI4, stronger effect = lower value",0.968 (inactive)
same,normalized growth,"S. cerevisiae deletion strains, locus YNL250W, strain rad50, stronger effect = lower value",0.923 (inactive)
same,normalized growth,"S. cerevisiae deletion strains, locus YNL271C, strain bni1, stronger effect = lower value",0.942 (inactive)
same,normalized growth,"S. cerevisiae deletion strains, locus YNL298W, strain CLA4, stronger effect = lower value",0.952 (inactive)
same,normalized growth,"S. cerevisiae deletion strains, locus YNL307C, strain MCK1, stronger effect = lower value",0.982 (inactive)
same,normalized growth,"S. cerevisiae deletion strains, locus YNL322C, strain KRE1, stronger effect = lower value",0.962 (inactive)
same,normalized growth,"S. cerevisiae deletion strains, locus YNR052C, strain pop2, stronger effect = lower value",0.973 (inactive)
same,normalized growth,"S. cerevisiae deletion strains, locus YOL006C, strain TOP1, stronger effect = lower value",0.862 (inactive)
same,normalized growth,"S. cerevisiae deletion strains, locus YOL012C, strain htz1",0.639 (inactive)
same,normalized growth,"S. cerevisiae deletion strains, locus YOL147C, strain pex11, stronger effect = lower value",0.965 (inactive)
same,normalized growth,"S. cerevisiae deletion strains, locus YOR061W, strain CKA2, stronger effect = lower value",0.929 (inactive)
same,normalized growth,"S. cerevisiae deletion strains, locus YOR069W, strain VPS5, stronger effect = lower value",0.962 (inactive)
same,normalized growth,"S. cerevisiae deletion strains, locus YOR136W, strain idh2, stronger effect = lower value",0.997 (inactive)
same,normalized growth,"S. cerevisiae deletion strains, locus YOR144C, strain elg1, stronger effect = lower value",0.947 (inactive)
same,normalized growth,"S. cerevisiae deletion strains, locus YOR184W, strain ser1, stronger effect = lower value",1.03 (inactive)
same,normalized growth,"S. cerevisiae deletion strains, locus YOR231W, strain MKK1, stronger effect = lower value",0.67 (active)
same,normalized growth,"S. cerevisiae deletion strains, locus YOR316C, strain cot1, stronger effect = lower value",0.941 (inactive)
same,normalized growth,"S. cerevisiae deletion strains, locus YPL055C, strain LGE1, stronger effect = lower value",0.922 (inactive)
same,normalized growth,"S. cerevisiae deletion strains, locus YPL241C, strain CIN2, stronger effect = lower value",0.953 (inactive)
same,normalized growth,"S. cerevisiae deletion strains, locus YPL256C, strain CLN2, stronger effect = lower value",0.679 (active)
same,normalized growth,"S. cerevisiae deletion strains, locus YPR119W, strain clb2, stronger effect = lower value",0.95 (inactive)
same,normalized growth,"S. cerevisiae deletion strains, locus YPR141C, strain kar3, stronger effect = lower value",0.924 (inactive)
same,normalized growth,"S. cerevisiae deletion strains, locus YPR163C, strain tif3, stronger effect = lower value",0.719 (active)
same,normalized growth,"S. cerevisiae deletion strains, locus YPR167C, strain met16, stronger effect = lower value",0.98 (inactive)
same,normalized growth,"S. cerevisiae deletion strains, strain wtn01, stronger effect = lower value",0.95 (inactive)
same,normalized growth,"S. cerevisiae strains, strain wild type, stronger effect = lower value",0.96 (inactive)
